This is one part of a sample in which hits are shown more often than they occur.
KDM5B inh = KDM5B demethylase inhibition. KDM5B demethylase, FDH-coupled NADH fluorescence (FDH is formaldehyde dehydrogenase). Potency, µM (top dose mostly 57.7 µM), usual class: inhibitors. 220,000 compounds, 2.6% hits; active = well fitted inhibition curve with a large enough effect; note: 0% is about no effect; nearly all actives have a fitted effect of over 70% in size
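Compound dilutions met 200 nM (final) KDM5BΔAP for 10 min at room temperature before substrate addition. The substrate mix held 12.5 µM H3K4me3 with cofactors 25 µM α-ketoglutarate and 50 µM Fe²⁺. NADH signal gain over 30 min defined activity.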
An asterisk follows results filed as active; i = inactive. Potency is the fitted concentration of half-maximal effect.

SMILES | KDM5B inh
Cc1cccn2c(=O)c(C(=O)NCc3ccc(F)cc3)c(O)nc12 | i
CCOC(=O)C(NC(=O)NC)C(F)(F)F (stereo not given) | i
Cc1ccc(C(=O)NCc2nnc3ccc(-c4ccccc4)nn23)c(C)c1 | 28.2µM*
Cc1cccc(CNC(=O)c2cc(NC(=O)C(C)C)cc3nc(C)ccc23)c1 | 12.6µM*
O=c1[nH]c(CSc2nnc(-c3ccccc3F)n2C2CC2)nc2ccc(Cl)cc12 | i
c1cc(-c2ccnc3nc(C4CCC4)nn23)ccn1 | 28.2µM*
CC(=O)Nc1cccc(-c2nc(-c3c(C)noc3C)cc3c2cc(C)n3CCN(C)C)c1 | i
Cc1cc(C)c(CNC(=O)c2nc(-c3ccccc3C#N)cc3c2ccn3C(C)C)c(=O)[nH]1 | i
O=C(NCCc1cccnc1)c1cccc(Cl)c1 | i
O=C(CCNc1cnc2cnccn12)NCc1ccc(F)c(Cl)c1 | 25.1µM*
CCCc1nc(Cn2cnc3c2c(=O)n(C)c(=O)n3C)cs1 | i
O=C(NC1CCOC2(CCOCC2)C1)c1ccc(-c2cnco2)cc1 (stereo not given) | i
O=c1c2nc(Nc3cccnc3)ccc2ncn1-c1ccc(F)cc1F | i
CCOCCOC(=O)c1nc2ccccc2nc1Nc1ccc(Cl)cc1 | i
Cc1ccc(Nc2c(-c3ccc(N4CCOCC4)cc3)nc3ncccn23)cc1 | i
Cc1nc([C@@H]2CN(C(=O)c3cccs3)C[C@H]2C(N)=O)n[nH]1 | i
COc1ccccc1OCc1cc(C(=O)NCc2ccc3c(c2)OCO3)n[nH]1 | i
CNC(=O)c1cccc(-c2cnc3[nH]cc(CC(=O)Nc4cccc(F)c4)c3c2)c1 | i
CN(CC#CC1(C)CCCC(C)(C)O1)Cc1ccccc1 (stereo not given) | i
CONC(=O)CC1Sc2ccc(Cl)cc2NC1=O (stereo not given) | i
Cc1nn(CC(O)c2ccc(F)cc2)c(=O)c2ccccc12 (stereo not given) | i
O=C(c1cc(Cl)ccc1Cl)N1CCC(CN2CCOCC2)CC1 | i
COC(=O)CNC(=O)c1cc(-c2ccc(Cl)cc2Cl)c2nncn2n1 | 44.7µM*
N#Cc1ccc(CN2CCC3(CC2)CN(c2ccncn2)CC3CO)cc1 (stereo not given) | i
CC(Sc1nnc(N2CCOCC2)n1-c1cccc(F)c1)c1nc2ccccc2c(=O)[nH]1 (stereo not given) | i
SMILES | KDM5B inh
O=C(C1CCN(c2nc3ccccc3o2)CC1)N1CCOCC1 | i
CCn1c(SCC(=O)c2ccc(Br)s2)nnc1-c1ccc(OC)cc1 | i
COc1ccc(C(CNC(=O)c2oc3ccccc3c2C)N2CCCCC2)cc1 (stereo not given) | i
O=C(NC1CC1)C1CCN(C2=NS(=O)(=O)c3ccccc32)CC1 | i
FC(F)(F)c1cc(N2CCNCC2)c2ccccc2n1 | i
CCC(=O)N1CC(C(=O)N2CCN(c3ccccn3)CC2)C2(CCOCC2)C1 (stereo not given) | 31.6µM*
COCCN1CCC2(CCC1=O)CN(C(=O)NC(C)C)CCN2C (stereo not given) | i
Cc1nnc(SCC(=O)N(C)CCOc2ccc(Cl)cc2)n1Cc1ccccc1 | i
Cc1nc(N(C)C)ncc1C(=O)N1CCN(c2ccccc2C#N)CC1 | 28.2µM*
Fc1ccc(CN2CC[C@H](c3nc4ccc(C(F)(F)F)cc4[nH]3)C2)cc1F | i
CC1(C)C(c2ccccc2)=[N+]([O-])C(c2ccccc2Cl)N1O (stereo not given) | i
C=CCNC(=O)c1cnn2c1CN(C(=O)c1cccnc1)CC2 | i
O=C(NCCCO)c1nc(Cc2c[nH]c3ccccc23)no1 | i
Cc1cn2nc(C(=O)NCc3ccc(C(F)(F)F)cc3)cc2c(N2CCCC2)n1 | 28.2µM*
CCn1c(SCC(=O)Nc2cc(C)c(Cl)cc2OC)nnc1-c1ccccc1 | i
COCCN1C(=O)NC(c2cccc(Cl)c2Cl)C(C(=O)Nc2cc(C)on2)=C1C (stereo not given) | i
c1cnn(CCC2CCN(c3ncncn3)CC2)c1 | i
Cc1cc(CN2C[C@@H](CO)[C@H](NC(=O)c3ccccc3)C2)n(C)n1 | i
S=C(N/N=C1/CCCCc2ccccc21)NC1CCCCC1 | i
Cc1ccc(SC(=O)c2ccccc2Br)cc1 | i
COCCN1C(=O)c2ccccc2NC1c1csc(-c2ccc(Cl)cc2)n1 (stereo not given) | i
CO[C@H]1[C@H](NC(=O)c2c(F)cccc2Cl)c2ccccc2C12CCNCC2 | i
CCOC(=O)N1CCN(C(=O)CSc2ccc3nnc(CCNC(=O)c4ccc(OC)cc4)n3n2)CC1 | i
Cc1cc(C)n2nc(C(=O)N3CCC(Cc4cccc(C(N)=O)c4)C3)nc2n1 (stereo not given) | i
CCSC1=N/C(=C\c2ccc(OC)c(C)c2)C(=O)S1 | i
